In PubChem BioAssay (Tox21):
Unmarked numbers belong to inactive results. Records with an inconclusive call do not appear. Entries that show only a call come without a potency. Activity calls are given as the source filed them. Unless noted, calls follow the shape of the dose curve; as a rule, active = well fitted curve in the direction sought with a large enough effect in the repeat runs; inconclusive = weak or mixed curves; inactive = flat fitted curve, though single readings scatter.

System: not listed separately
Test: qHTS assay to test for compound auto fluorescence at 460 nm (blue) in HepG2 cells (AID 720687)
Details: autofluorescence 405/460 nm, 1 h; series mostly up to 91.3 µM
In short: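 Cells (2,000/well in MEM with 10% FBS) attached overnight at 37 C, then were exposed to compound or DMSO for 1 hr at 37 C, 5% CO2. Fluorescence read at Ex/Em 405/460 nm, expressed as triamterene-equivalent signal.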

| SMILES | outcome | fluorescence, % of fluorescent control |
| --- | --- | --- |
| CC/C=C/CCCCCCCCCCOC(C)=O | inactive |  |
| Cc1ccc(Br)cc1 | inactive |  |
| O=C(O)/C=C(\CC(=O)O)C(=O)O | inactive |  |
| C=CCON/C(CCC)=C1\C(=O)CC(C)(C)C(C(=O)OC)=C1O | inactive |  |
| CCOc1ccccc1OCCN[C@H](C)Cc1ccc(OC)c(S(N)(=O)=O)c1 | inactive |  |
| CCCCCCCCCCCCCCBr | inactive |  |
| CCN1CCN(C(=O)N[C@@H](C(=O)N[C@@H]2C(=O)N3[C@@H]2SC(C)(C)[C@H]3C(=O)O)c2ccccc2)C(=O)C1=O | inactive |  |
| CCCCNCC | inactive |  |
| C[Si](C)(C)O[Si](O)(O)O | inactive |  |
| O=C(CCBr)N1CCN(C(=O)CCBr)CC1 | inactive |  |
| Cc1ccccc1OCC(=O)O | inactive |  |
| C/C(=N\O)c1ccc(OCC(=O)N2CCCCC2)cc1 | inactive |  |
| CC/C=C\CCCCCCCCCCOC(C)=O | inactive |  |
| COCc1nnc(-c2ccc[n+]([O-])c2)n1-c1c(Cl)c(Cl)cc2[nH]c(=O)c(=O)[nH]c12 | inactive |  |
| CC1(C)S[C@@H]2[C@H](NC(=O)Cc3ccccc3)C(=O)N2[C@H]1C(=O)O (tested in a mixture with another compound) | inactive |  |
| CC1=C(O)C(=O)CO1 | inactive |  |
| CC(C)C(C)C | inactive |  |
| O=C(O)Cc1c(Cl)ccc(Cl)c1Cl | inactive |  |

| SMILES | outcome | fluorescence, % of fluorescent control |
| --- | --- | --- |
| CCC(=O)OCCOc1ccccc1 | inactive |  |
| N=C(N)S(=O)O | inactive |  |
| CC(C)(C)C(=O)CCc1ccc(Cl)cc1 | inactive |  |
| CC[C@@]1(c2ccccc2)NC(=O)N(C)C1=O | inactive |  |
| CCCCCCCCS(=O)(=O)O | inactive |  |
| C=CCCCCCCCCCCCCCC |  | 0.001% [at 18.6 µM] |
| N#CC1(N)CCCCC1 | inactive |  |
| CN(C)c1ccncc1 | inactive |  |
| BrCCOc1ccccc1 | inactive |  |
| O=C1CC2(CCCC2)CC(=O)N1CCNCC1COc2ccccc2O1 (stereo not drawn) | inactive |  |
| CCOC(=O)c1ccc(N(C)C)cc1 | inactive |  |
| N=C(N)N1CCc2ccccc2C1 | inactive |  |
| CNC(C)=O | inactive |  |
| C=CCN(CC=C)CC=C | inactive |  |
| CCCCN1C(=O)c2ccccc2C1=O | inactive |  |
| COc1cc(NS(=O)(=O)c2ccc(N)cc2)ncn1 |  | -0.0071% [at 18.6 µM] |
| NNC(=O)CCCCC(=O)NN | inactive |  |

Biological target: Glucocorticoid receptor (Homo sapiens) (UniProt P04150)
Test: qHTS assay to identify small molecule agonists of the glucocorticoid receptor (GR) signaling pathway (AID 720691; active = well fitted activation curve with a large enough effect in the signal ratio in the repeat runs, not every such curve was filed as active; the % refers to the signal ratio)
Details: GR-bla HeLa, beta-lactamase reporter ratio, 18 h; series mostly up to 62.4 µM
In short: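 Steps: seed GR-bla HeLa cells, incubate 4 h at 37 C/5% CO2; pin-transfer DMSO-dissolved compounds; incubate 18 h at 37 C; add LiveBLAzer B/G FRET substrate; after 2 h at room temperature, measure fluorescence.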

Sequence of Glucocorticoid receptor (Homo sapiens) (P04150 whole entry, looked up): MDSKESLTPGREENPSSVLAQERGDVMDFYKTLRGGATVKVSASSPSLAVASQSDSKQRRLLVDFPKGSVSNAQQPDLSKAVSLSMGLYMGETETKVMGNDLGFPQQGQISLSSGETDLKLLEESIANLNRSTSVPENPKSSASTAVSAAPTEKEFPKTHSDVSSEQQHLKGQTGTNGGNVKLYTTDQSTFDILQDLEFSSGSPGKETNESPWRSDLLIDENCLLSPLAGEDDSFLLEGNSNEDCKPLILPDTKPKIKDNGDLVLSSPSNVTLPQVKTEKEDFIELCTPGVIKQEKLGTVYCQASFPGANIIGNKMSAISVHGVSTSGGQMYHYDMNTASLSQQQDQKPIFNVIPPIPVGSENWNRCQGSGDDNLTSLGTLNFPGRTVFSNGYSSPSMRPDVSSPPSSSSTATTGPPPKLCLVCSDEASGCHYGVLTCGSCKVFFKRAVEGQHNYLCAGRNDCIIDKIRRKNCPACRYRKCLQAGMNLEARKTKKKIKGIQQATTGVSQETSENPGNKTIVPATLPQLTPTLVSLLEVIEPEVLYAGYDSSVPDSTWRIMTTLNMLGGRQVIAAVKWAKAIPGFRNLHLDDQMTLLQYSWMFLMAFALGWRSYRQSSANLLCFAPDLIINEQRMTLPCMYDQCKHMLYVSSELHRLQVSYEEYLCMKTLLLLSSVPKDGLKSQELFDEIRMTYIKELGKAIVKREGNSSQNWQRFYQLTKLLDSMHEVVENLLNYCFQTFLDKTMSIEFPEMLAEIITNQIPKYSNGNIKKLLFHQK

| SMILES | Potency |
| --- | --- |
| Cc1ccc(Br)cc1 | inactive |
| C=CCON/C(CCC)=C1\C(=O)CC(C)(C)C(C(=O)OC)=C1O | inactive |
| C[Si](C)(C)O[Si](O)(O)O | inactive |
| O=C(CCBr)N1CCN(C(=O)CCBr)CC1 | inactive |
| Cc1ccccc1OCC(=O)O | inactive |
| CC/C=C\CCCCCCCCCCOC(C)=O | inactive |
| CC1(C)S[C@@H]2[C@H](NC(=O)Cc3ccccc3)C(=O)N2[C@H]1C(=O)O (tested in a mixture with another compound) | inactive |
| CC(C)C(C)C | inactive |
| BrCCOc1ccccc1 | inactive |
| N=C(N)N1CCc2ccccc2C1 | inactive |
| CNC(C)=O | inactive |
| C=CCN(CC=C)CC=C | inactive |
| COc1cc(NS(=O)(=O)c2ccc(N)cc2)ncn1 | inactive |
| NNC(=O)CCCCC(=O)NN | inactive |

Biological target: Glucocorticoid receptor (Homo sapiens) (UniProt P04150)
Test: qHTS assay to identify small molecule antagonists of the glucocorticoid receptor (GR) signaling pathway (AID 720692; active = well fitted inhibition curve with a large enough effect in the signal ratio in the repeat runs, not every such curve was filed as active; the % refers to the signal ratio)
Details: GR-bla HeLa, beta-lactamase FRET ratio, dexamethasone-stimulated, 18 h; series mostly up to 58.5 µM
In short: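 Antagonism was scored as loss of dexamethasone-driven (5 nM final) reporter signal in HeLa cells bearing a glucocorticoid response element–beta-lactamase construct, after 18 h compound exposure at 37 C and 2 h FRET substrate loading.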

| SMILES | outcome |
| --- | --- |
| CC/C=C/CCCCCCCCCCOC(C)=O | inactive |
| Cc1ccc(Br)cc1 | inactive |
| C=CCON/C(CCC)=C1\C(=O)CC(C)(C)C(C(=O)OC)=C1O | inactive |
| CCCCCCCCCCCCCCBr | inactive |
| CCCCNCC | inactive |
| C[Si](C)(C)O[Si](O)(O)O | inactive |
| O=C(CCBr)N1CCN(C(=O)CCBr)CC1 | inactive |
| Cc1ccccc1OCC(=O)O | inactive |
| CC/C=C\CCCCCCCCCCOC(C)=O | inactive |
| CC(C)C(C)C | inactive |
| C=CCCCCCCCCCCCCCC | inactive |
| BrCCOc1ccccc1 | inactive |
| CCOC(=O)c1ccc(N(C)C)cc1 | inactive |
| N=C(N)N1CCc2ccccc2C1 | inactive |
| CNC(C)=O | inactive |
| C=CCN(CC=C)CC=C | inactive |
| CCCCN1C(=O)c2ccccc2C1=O | inactive |
| COc1cc(NS(=O)(=O)c2ccc(N)cc2)ncn1 | inactive |
| NNC(=O)CCCCC(=O)NN | inactive |
